# Measurements from PubChem BioAssay.
# Active and inactive are the calls of the source. Unless noted, no rule for the calls is given here.
# Experiments:
# [1] = inhibitors of CD8+ T cell-vesicle binding, pilot screen, LFA-1/ICAM-1 modulator project, MLPCN validation set, flow cytometry (AID 2523;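 active = response below a set limit, under 55% cells CD8-positive and vesicle-bound, and CD8 cells' 90th-percentile brightness under 279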;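 as to vesicle binding response: mean PE anti-B7-1 fluorescence of CD8+ cells relative to row control; 100% = QL9-loaded vesicles with DMSO vehicle in the same plate row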); settings: 2C mouse CD8+ T cells, at 7 µM, stronger effect = lower value; double positive events: measured here: CD8+/vesicle+ event percentage
# [2] = target: Integrin beta-1 (Homo sapiens) + Integrin alpha-4 (Homo sapiens) (UniProt P13612+P05556); assay: inhibition of HUTS-21 binding to VLA-4, pilot screen, VLA-4 allosteric modulator project, U937 cells, HUTS-21 mAb, flow cytometry, validation set (AID 2674;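 active = inhibition above 50%, about 3 SD of the validation set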;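 also: antibody binding induced by the VLA-4 ligand LDV present at three times its Kd; 0% = LDV ligand with antibody and no compound and 100% = antibody without LDV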); settings: HUTS-21 LIBS mAb binding, at 6.7 µM, stronger effect = higher value
# Integrin beta-1 (Homo sapiens) + Integrin alpha-4 (Homo sapiens), sequence (P05556 whole entry, looked up): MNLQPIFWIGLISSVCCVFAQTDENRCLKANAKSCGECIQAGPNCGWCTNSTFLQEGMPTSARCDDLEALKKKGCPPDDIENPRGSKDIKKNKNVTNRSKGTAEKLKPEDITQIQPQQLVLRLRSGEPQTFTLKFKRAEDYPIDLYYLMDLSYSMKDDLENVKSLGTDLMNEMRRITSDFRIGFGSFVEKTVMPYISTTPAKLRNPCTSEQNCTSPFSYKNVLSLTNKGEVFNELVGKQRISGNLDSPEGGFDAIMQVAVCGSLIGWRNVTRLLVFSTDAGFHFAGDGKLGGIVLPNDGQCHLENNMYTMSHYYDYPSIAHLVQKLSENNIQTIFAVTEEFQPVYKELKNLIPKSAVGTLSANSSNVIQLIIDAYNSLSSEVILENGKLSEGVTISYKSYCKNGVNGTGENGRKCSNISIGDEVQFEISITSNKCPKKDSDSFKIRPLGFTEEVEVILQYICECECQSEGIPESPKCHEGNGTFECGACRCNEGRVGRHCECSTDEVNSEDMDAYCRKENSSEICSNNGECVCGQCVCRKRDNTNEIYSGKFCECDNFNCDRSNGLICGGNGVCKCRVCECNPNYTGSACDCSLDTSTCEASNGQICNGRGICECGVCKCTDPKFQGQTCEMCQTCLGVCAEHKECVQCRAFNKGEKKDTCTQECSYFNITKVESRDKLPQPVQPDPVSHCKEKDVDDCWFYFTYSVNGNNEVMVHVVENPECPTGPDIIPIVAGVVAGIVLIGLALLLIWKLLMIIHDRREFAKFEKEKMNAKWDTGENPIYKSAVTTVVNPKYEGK
# Integrin beta-1 (Homo sapiens) + Integrin alpha-4 (Homo sapiens), sequence (P13612 whole entry, looked up): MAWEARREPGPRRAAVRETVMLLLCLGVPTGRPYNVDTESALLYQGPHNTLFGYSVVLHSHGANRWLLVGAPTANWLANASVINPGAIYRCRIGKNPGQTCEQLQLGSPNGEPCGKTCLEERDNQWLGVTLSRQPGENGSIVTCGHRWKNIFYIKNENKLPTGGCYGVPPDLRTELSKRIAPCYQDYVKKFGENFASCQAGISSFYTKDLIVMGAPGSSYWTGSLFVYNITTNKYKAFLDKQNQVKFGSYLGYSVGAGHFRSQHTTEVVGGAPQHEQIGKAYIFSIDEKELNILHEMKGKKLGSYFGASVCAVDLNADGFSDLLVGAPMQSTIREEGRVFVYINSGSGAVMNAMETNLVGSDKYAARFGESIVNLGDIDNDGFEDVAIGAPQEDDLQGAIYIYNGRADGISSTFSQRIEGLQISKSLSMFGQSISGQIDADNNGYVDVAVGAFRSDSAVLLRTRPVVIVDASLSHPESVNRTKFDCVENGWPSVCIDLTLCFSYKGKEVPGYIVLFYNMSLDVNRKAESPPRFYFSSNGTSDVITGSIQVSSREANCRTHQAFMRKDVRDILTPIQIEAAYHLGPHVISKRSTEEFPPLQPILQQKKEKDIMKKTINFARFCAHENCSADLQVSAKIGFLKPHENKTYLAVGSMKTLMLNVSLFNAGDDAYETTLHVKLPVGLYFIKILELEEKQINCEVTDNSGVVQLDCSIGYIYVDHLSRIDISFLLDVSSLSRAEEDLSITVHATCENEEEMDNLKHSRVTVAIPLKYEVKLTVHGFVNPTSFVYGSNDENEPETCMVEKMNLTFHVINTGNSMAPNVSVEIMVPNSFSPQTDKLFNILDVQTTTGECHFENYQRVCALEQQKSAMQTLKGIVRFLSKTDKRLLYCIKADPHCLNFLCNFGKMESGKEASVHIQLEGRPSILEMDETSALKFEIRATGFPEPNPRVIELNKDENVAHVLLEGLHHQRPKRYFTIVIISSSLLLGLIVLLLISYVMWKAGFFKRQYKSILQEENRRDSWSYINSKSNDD
# [3] = superoxide lowering in aged yeast cells, pilot screen, validation compound set (AID 2706;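 active = superoxide response below 65% of plate, a cut near 3 SD across the whole screen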;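 also: yeast exposed to compound for one week at 30 degrees C before staining; 100% = mean of all compound wells on the same plate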); settings: S. cerevisiae aging, superoxide DHE fluorescence; at 10 µM; stronger effect = lower value
# [4] = target: Beta-adrenergic receptor kinase 1 (Homo sapiens) (UniProt P25098); assay: GRK2 binders displacing RNA aptamer, biochemical, validation, human GRK2, bead flow cytometry (AID 488806;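 active = aptamer binding inhibition above 30%, about 3 SD of noise from non-fluorescent compounds; inactive = inhibition at or below 30%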); settings: bead-bound GRK2, FAM-aptamer displacement, at 10 µM, stronger effect = higher value
# [5] = target: AP-2 complex subunit beta (Homo sapiens) (UniProt P63010); assay: inhibitors of arrestin peptide binding to AP2, pilot screen, biochemical, validation set, GST-AP2 beads, flow cytometry (AID 504541;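 active = inhibition above 54%, about 3 SD of non-fluorescent compounds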;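 also: AP2 carries R879A mutation and is captured from E. coli lysate; bead-bound FITC arrestin peptide fluorescence measuring arrestin peptide binding to AP2; 0% = DMSO wells and 100% = excess unlabeled arrestin peptide control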); settings: FITC arrestin peptide, at 10 µM, stronger effect = higher value
# AP-2 complex subunit beta (Homo sapiens), sequence (P63010 whole entry, looked up, one chain of several): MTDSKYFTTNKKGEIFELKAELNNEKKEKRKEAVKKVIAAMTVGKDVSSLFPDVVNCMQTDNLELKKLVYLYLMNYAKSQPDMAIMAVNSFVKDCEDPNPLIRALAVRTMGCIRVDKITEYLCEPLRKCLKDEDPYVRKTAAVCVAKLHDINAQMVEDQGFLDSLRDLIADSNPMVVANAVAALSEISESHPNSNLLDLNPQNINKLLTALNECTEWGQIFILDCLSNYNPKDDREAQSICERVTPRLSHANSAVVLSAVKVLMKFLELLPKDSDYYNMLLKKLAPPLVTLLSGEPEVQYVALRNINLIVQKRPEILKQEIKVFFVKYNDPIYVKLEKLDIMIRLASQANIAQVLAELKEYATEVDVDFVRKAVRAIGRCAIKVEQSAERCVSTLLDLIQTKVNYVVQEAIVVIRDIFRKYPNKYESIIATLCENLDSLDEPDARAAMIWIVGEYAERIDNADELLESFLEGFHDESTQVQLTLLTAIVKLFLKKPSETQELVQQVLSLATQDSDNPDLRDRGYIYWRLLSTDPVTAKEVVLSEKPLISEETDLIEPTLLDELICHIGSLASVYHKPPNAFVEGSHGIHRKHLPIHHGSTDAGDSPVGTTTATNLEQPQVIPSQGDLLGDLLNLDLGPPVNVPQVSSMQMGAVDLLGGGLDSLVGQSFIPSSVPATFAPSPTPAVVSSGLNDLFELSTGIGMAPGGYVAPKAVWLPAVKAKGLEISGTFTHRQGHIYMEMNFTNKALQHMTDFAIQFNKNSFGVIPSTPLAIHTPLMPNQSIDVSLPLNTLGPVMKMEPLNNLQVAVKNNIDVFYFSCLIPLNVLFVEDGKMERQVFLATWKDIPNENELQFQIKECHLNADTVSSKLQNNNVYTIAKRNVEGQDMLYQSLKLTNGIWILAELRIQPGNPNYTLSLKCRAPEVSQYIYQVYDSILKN
# [6] = yeast V-ATPase proton transport modulators, S. cerevisiae, pHLuorin, HTS validation (AID 504600; in the data active = response above about 15%;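 also: plate controls were DMSO for no effect and reference compound for full effect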); settings: S. cerevisiae pHLuorin cytosolic pH, at 10 µM, stronger effect = higher value
# [7] = test system: anti-desmoglein-3 scFv antibody binding to human DSG3; assay: inhibitors of anti-DSG3 scFv binding to DSG3, pilot screen, biochemical, validation compound set, bead-based, flow cytometry (AID 588368;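 active = binding below the plate cutoff, the plate median minus 3 SD, with a reading above zero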;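 also: signal is the median channel fluorescence of bead-bound GFP antibody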); settings: Protein G beads, DSG3-Fc, scFv-GFP binding, at 10 µM, stronger effect = lower value
# [8] = test system: Botulinum neurotoxin type F light chain protease (Clostridium botulinum); assay: Botulinum neurotoxin type F light chain protease inhibition, multiplex microsphere flow cytometry, validation set (AID 588459); settings: multiplex microsphere protease substrate cleavage assay, at 10 µM, stronger effect = higher value
# [9] = target: Botulinum neurotoxin type A (Clostridium botulinum) (UniProt P0DPI0); assay: BoNT/A light chain protease inhibitors, biochemical, multiplex microsphere flow cytometry, validation set (AID 588460); settings: at 10 µM, stronger effect = higher value
# Botulinum neurotoxin type A (Clostridium botulinum), sequence (P0DPI0 whole entry, looked up): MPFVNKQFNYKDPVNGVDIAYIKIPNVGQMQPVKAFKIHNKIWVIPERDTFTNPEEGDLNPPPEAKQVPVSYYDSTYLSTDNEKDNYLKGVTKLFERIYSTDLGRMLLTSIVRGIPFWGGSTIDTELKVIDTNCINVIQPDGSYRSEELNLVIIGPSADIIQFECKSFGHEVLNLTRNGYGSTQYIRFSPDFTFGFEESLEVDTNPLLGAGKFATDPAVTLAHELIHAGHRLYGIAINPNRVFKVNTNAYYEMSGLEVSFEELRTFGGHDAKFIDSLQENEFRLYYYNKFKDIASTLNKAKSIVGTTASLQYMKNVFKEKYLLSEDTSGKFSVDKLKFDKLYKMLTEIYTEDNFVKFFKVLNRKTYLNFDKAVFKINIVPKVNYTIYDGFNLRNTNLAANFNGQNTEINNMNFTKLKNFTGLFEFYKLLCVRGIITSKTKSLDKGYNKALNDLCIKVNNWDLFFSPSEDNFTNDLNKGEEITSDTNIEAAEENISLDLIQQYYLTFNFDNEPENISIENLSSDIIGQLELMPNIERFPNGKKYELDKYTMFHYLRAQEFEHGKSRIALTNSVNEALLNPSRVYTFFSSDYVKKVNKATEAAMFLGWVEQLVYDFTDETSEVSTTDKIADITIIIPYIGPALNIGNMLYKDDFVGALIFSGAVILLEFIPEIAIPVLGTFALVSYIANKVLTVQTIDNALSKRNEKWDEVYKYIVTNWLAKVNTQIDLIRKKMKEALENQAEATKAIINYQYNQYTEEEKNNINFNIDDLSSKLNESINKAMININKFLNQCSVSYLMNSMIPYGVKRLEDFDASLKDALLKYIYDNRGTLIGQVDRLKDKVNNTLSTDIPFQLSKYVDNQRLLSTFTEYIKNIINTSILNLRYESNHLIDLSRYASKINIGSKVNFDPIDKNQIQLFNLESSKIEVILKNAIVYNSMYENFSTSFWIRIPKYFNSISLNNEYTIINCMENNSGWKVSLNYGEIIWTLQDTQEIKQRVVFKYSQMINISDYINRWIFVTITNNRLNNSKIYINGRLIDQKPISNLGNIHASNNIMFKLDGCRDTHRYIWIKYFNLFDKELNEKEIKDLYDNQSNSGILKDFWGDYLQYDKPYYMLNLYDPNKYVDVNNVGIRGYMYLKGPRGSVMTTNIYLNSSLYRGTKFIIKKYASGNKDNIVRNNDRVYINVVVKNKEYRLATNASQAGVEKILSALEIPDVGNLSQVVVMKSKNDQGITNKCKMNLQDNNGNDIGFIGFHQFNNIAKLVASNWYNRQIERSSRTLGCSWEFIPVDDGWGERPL
# [10] = target: Lethal factor (Bacillus anthracis) (UniProt P15917); assay: Lethal factor protease inhibitors, Bacillus anthracis, multiplex microsphere cleavage assay, validation set (AID 588461); settings: flow cytometry, at 10 µM, stronger effect = higher value
# Lethal factor (Bacillus anthracis), sequence (P15917 whole entry, looked up): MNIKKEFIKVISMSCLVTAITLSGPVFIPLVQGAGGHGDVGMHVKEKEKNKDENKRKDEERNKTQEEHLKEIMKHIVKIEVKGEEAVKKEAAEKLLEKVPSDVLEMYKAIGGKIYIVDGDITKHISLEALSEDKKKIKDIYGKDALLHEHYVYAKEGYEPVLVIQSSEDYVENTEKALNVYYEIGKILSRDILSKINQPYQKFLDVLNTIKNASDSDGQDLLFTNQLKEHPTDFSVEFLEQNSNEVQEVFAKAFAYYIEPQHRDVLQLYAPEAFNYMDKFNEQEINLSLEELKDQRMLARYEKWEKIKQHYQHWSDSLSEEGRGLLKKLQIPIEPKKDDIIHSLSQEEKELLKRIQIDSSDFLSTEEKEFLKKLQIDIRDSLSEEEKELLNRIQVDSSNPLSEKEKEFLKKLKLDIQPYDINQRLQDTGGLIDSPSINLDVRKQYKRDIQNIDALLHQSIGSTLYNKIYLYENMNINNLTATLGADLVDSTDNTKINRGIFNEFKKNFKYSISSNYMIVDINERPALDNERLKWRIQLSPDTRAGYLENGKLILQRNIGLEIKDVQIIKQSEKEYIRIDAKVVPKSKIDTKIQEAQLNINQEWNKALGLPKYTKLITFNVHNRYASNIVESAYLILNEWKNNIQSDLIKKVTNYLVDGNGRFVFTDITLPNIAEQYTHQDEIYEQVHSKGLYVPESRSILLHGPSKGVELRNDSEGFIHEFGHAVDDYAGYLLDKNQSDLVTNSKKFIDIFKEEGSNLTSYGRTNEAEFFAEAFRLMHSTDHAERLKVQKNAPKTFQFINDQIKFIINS
# [11] = inhibitors of fungal efflux pumps CDR1, CDR2, MDR1, pilot screen, validation compound set, multiplex, phenotypic (AID 588506;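 active = efflux inhibition above 0.42, the validation set average plus 4 SD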;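 also: Nile Red retained in cells so higher fluorescence means more efflux inhibition; 0 = negative control wells and 1 = enniatin B 25 µM full block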); settings: S. cerevisiae pump-expressing triplex, Nile Red efflux flow cytometry; at 10 µM; stronger effect = higher value
# [12] = target: ATP-binding cassette sub-family B member 6 (Homo sapiens) (UniProt Q9NP58); assay: ABCB6 transporter inhibitors, pilot screen, K562-ABCB6 cells, flow cytometry, validation set (AID 588550;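 active = inhibition above the screen-wide mean plus 3 SD, about 51%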;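 also: 0% = DMSO wells and 100% = benzethonium chloride 70 µM positive control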); settings: K562-ABCB6 porphyrin accumulation, 1 h, at 10 µM, stronger effect = higher value
# [13] = promoters of myeloid differentiation in arrested cells, primary screen, cell-based, GFP/MAC1 double positive, flow cytometry, validation set (AID 588685;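 active = differentiation response of at least 50%, scaled between solvent and reference control, from cells with both markers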;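 also: compound exposure lasts four days before antibody staining and flow analysis; 0% = DMSO wells and 100% = 5 µM fulvestrant positive control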); settings: ER-HoxA9 marrow cells, stronger effect = higher value
# [14] = RPL19A-GFP modulators, yeast TOR pathway, confirmation, cell-based, S. cerevisiae, flow cytometry, cherry picks, mother/daughter gates (AID 2270;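 active = GFP response below 50% of the DMSO control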); settings: S. cerevisiae RPL19A-GFP strain, 3 h, at 10 µM, stronger effect = lower value, 100 = same GFP as DMSO wells
# [15] = LAP4-GFP expression modulators in yeast, confirmation, cell-based, cherry picks, flow cytometry, mother/daughter gates (AID 2271;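 active = GFP response above 150% of the DMSO control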;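 also: ratio of sample to DMSO plate mean so 100% equals DMSO level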); settings: S. cerevisiae LAP4-GFP strain, 3 h, at 10 µM, stronger effect = higher value
# [16] = modulators of CIT2-GFP expression in yeast, confirmation, S. cerevisiae, GFP fusion, cherry picks, mother/daughter gates (AID 2274;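 active = GFP response above 150% of the DMSO level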); settings: S. cerevisiae CIT2-GFP strain, flow cytometry, 3 h, at 10 µM, stronger effect = higher value
# [17] = measured here: daughter cell gate
# [18] = measured here: mother cell gate
# [19] = measured here: daughter cell gate response
# [20] = measured here: mother cell gate response
smiles,measurement,setting,value
c1ccc2c(c1)OCC(C1=NCCN1)O2 (stereo not drawn),double positive events,[1],56.2%
same,vesicle binding response,[1],163% (inactive)
same,inhibition,[2],0.69% (inactive)
same,superoxide response (% of plate),[3],90.8% (inactive)
same,aptamer binding inhibition,[4],1% (inactive)
same,inhibition,[5],-3.31% (inactive)
same,response,[6],3.01% (inactive)
same,binding (% of control),[7],99.6% (inactive)
same,inhibition,[8],-2.1% (inactive)
same,inhibition,[9],0.1% (inactive)
same,inhibition,[10],0.2% (inactive)
same,efflux inhibition (fraction of control),[11],-0.12 (inactive)
same,inhibition,[12],7% (inactive)
same,differentiation response,[13],-19.6% (inactive)
O=[N+]([O-])c1ccc(N2CCNCC2)cc1Sc1ccccn1,GFP response vs DMSO,[14],98.4% (inactive)
same,GFP response vs DMSO,[14]; [17],98.4%
same,GFP response vs DMSO,[14]; [18],99.4%
same,GFP response relative to DMSO,[15],91.4% (inactive)
same,GFP response relative to DMSO,[15]; [19],92.5%
same,GFP response relative to DMSO,[15]; [20],91.1%
same,"GFP response, % of DMSO",[16],96.5% (inactive)
same,"GFP response, % of DMSO",[16]; [17],96.5%
same,"GFP response, % of DMSO",[16]; [18],95.5%
O=C1NC(=S)N(c2ccccc2)C(=O)/C1=C/c1ccco1,GFP response vs DMSO,[14],98.8% (inactive)
same,GFP response vs DMSO,[14]; [18],91.4%
same,GFP response relative to DMSO,[15],112% (inactive)
same,GFP response relative to DMSO,[15]; [19],116%
same,GFP response relative to DMSO,[15]; [20],111%
same,"GFP response, % of DMSO",[16],84.8% (inactive)
same,"GFP response, % of DMSO",[16]; [18],65.5%
NC12CC3CC(CC(C3)C1)C2,inhibition,[8],-1.1% (inactive)
same,inhibition,[9],-0.6% (inactive)
CCC(COC(=O)c1cc(OC)c(OC)c(OC)c1)(c1ccccc1)N(C)C (stereo not drawn),double positive events,[1],73.3%
same,vesicle binding response,[1],306% (inactive)
same,inhibition,[2],1.44% (inactive)
same,superoxide response (% of plate),[3],93.6% (inactive)
same,aptamer binding inhibition,[4],1% (inactive)
same,inhibition,[5],-3.75% (inactive)
same,response,[6],-2.48% (inactive)
same,binding (% of control),[7],98.7% (inactive)
same,inhibition,[8],-3.5% (inactive)
same,inhibition,[9],-2.8% (inactive)
same,inhibition,[10],-8.8% (inactive)
same,efflux inhibition (fraction of control),[11],0.04 (inactive)
same,inhibition,[12],15% (inactive)
same,differentiation response,[13],-3.02% (inactive)
Cc1cc(NS(=O)(=O)c2ccc(N)cc2)no1,inhibition,[8],0% (inactive)
same,inhibition,[9],0.1% (inactive)
Cc1nc2ccccc2c(=O)n1-c1ccc(C(=O)O)cc1,double positive events,[1],63.4%
same,vesicle binding response,[1],165% (inactive)
same,inhibition,[2],2.93% (inactive)
same,superoxide response (% of plate),[3],96.8% (inactive)
same,aptamer binding inhibition,[4],3% (inactive)
same,inhibition,[5],34.5% (inactive)
same,response,[6],-10.1% (inactive)
same,binding (% of control),[7],101% (inactive)
same,inhibition,[8],0.9% (inactive)
same,inhibition,[9],-0.2% (inactive)
same,inhibition,[10],-5.6% (inactive)
same,efflux inhibition (fraction of control),[11],-0.43 (inactive)
same,inhibition,[12],-3% (inactive)
same,differentiation response,[13],-8.96% (inactive)
CS(=O)(=O)Nc1ccc([N+](=O)[O-])cc1Oc1ccccc1,inhibition,[8],0% (inactive)
same,inhibition,[9],-0.9% (inactive)
CC12CN3CC(c4ccccc4)(CN(C1)C31CCCCC1)C2=O,double positive events,[1],60.1%
same,vesicle binding response,[1],232% (inactive)
same,inhibition,[2],9.13% (inactive)
same,superoxide response (% of plate),[3],90.5% (inactive)
same,aptamer binding inhibition,[4],4% (inactive)
same,inhibition,[5],-0.95% (inactive)
same,response,[6],0.31% (inactive)
same,binding (% of control),[7],99.5% (inactive)
same,inhibition,[8],2.1% (inactive)
same,inhibition,[9],-0.1% (inactive)
same,inhibition,[10],-2.8% (inactive)
same,efflux inhibition (fraction of control),[11],-0.03 (inactive)
same,inhibition,[12],-51% (inactive)
same,differentiation response,[13],13.6% (inactive)
